Counter-ions that a name gives are not always drawn.
Test system: Saccharomyces cerevisiae BY4741 SeMeCo community
Experiment: z-score of subpopulation abundance vs DMSO median, subpopulation auxotrophic for HUM; higher = larger share of this subpopulation than in DMSO controls
Conditions: 10 µM; 24 h; SM minimal medium; subpopulation (auxotrophy): HUM
Method: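 Fluorescent four-plasmid SeMeCo (self-establishing metabolically cooperating S. cerevisiae BY4741 community; plasmids pH-mRuby2, pL-mWasabi, pU-eCFP, pM-TagRFP657) was grown 24 h in minimal SM medium with each Selleck FDA-approved drug at 10 µM in 384-well plates. Cells were fixed and imaged by high-content confocal microscopy. For each auxotrophic subpopulation (and the prototroph), a z-score gives the deviation from the DMSO vehicle-control population median.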

Structure (SMILES)	z-score of subpopulation abundance
C[C@@H]1O[C@@H](O[C@H]2C[C@@H](O)[C@]3(CO)[C@H]4[C@H](O)C[C@]5(C)[C@@H](C6=CC(=O)OC6)CC[C@]5(O)[C@@H]4CC[C@]3(O)C2)[C@H](O)[C@H](O)[C@H]1O [Ouabain]	-0.49
Cc1cc(C(C#N)c2ccc(Cl)cc2)c(Cl)cc1NC(=O)c1cc(I)cc(I)c1O (centres undefined) [Closantel]	0.04
COc1ccc(C(CN(C)C)C2(O)CCCCC2)cc1 (centres undefined) [Venlafaxine]	0.51
CN1[C@@H]2C[C@@H](OC(=O)[C@H](CO)c3ccccc3)C[C@H]1[C@@H]1O[C@@H]12 [Scopolamine HBr trihydrate]	-0.05
CC(C)(O)C(Cl)(Cl)Cl [Chlorobutanol]	-0.45
CN1[C@@H]2CC[C@H]1C[C@@H](OC(=O)[C@H](CO)c1ccccc1)C2 [Hyoscyamine]	-0.99
CCOC(=O)Nc1ccc(NCc2ccc(F)cc2)cc1N [Retigabine 2HCl]	0.72
N#Cc1nn(-c2c(Cl)cc(C(F)(F)F)cc2Cl)c(N)c1[S+]([O-])C(F)(F)F (centres undefined) [Fipronil]	-0.76
Nc1nc(N)nc(NC2CC2)n1 [Cyromazine]	-0.23
CCOC(=O)Nc1ccc(NCc2ccc(F)cc2)cc1N [Retigabine]	-0.05
CCCCCCCCCCCCCCCC[n+]1ccccc1 [Cetylpyridinium Chloride]	20.2
COc1ccc2[nH]cc(CCN)c2c1 [5-Methoxytryptamine]	0.46
C[N+]1(C)[C@@H]2C[C@@H](OC(=O)[C@H](CO)c3ccccc3)C[C@H]1[C@@H]1O[C@@H]12 [Methscopolamine]	0.63
CC[C@@H](C(N)=O)N1CCCC1=O [Levetiracetam]	-0.12
CC[C@@]1(O)C(=O)OCc2c1cc1n(c2=O)Cc2cc3ccccc3nc2-1 [Camptothecin]	-0.54
CN(C)[C@@H]1C(=O)C(C(N)=O)=C(O)[C@@]2(O)C(=O)C3=C(O)c4c(O)cccc4[C@@](C)(O)[C@H]3[C@H](O)[C@@H]12 [Oxytetracycline (Terramycin)]	-0.11
O=[N+]([O-])C(Br)(CO)CO [Bronopol]	-0.53

Structure (SMILES)	z-score of subpopulation abundance
C=CN1CCCC1=O.II [Povidone iodine]	1.77
Cn1cc(C2=C(c3cn(C4CCN(Cc5ccccn5)CC4)c4ccccc34)C(=O)NC2=O)c2ccccc21	-0.32
CNC1CC(N)C(O)C(OC2OC(CO)C(O)C3OC4(OC(C(N)CO)C(O)C(O)C4O)OC23)C1O (centres undefined) [Hygromycin B]	-0.41
CN(C)[C@@H]1C(=O)C(C(N)=O)=C(O)[C@@]2(O)C(=O)C3=C(O)c4c(O)cccc4[C@@](C)(O)[C@H]3C[C@@H]12 [Tetracycline HCl]	0.07
CC(=O)OCC1=C(C(=O)O)N2C(=O)C(N)C2SC1 (centres undefined) [7-Aminocephalosporanic acid]	0.03
O=c1[nH]c2ccccc2n1CCCN1CCC(n2c(=O)[nH]c3cc(Cl)ccc32)CC1 [Domperidone]	0.44
CN[C@@H]1[C@@H](O)[C@@H](O[C@@H]2[C@@H](O)[C@H](O[C@H]3O[C@H]([C@@H](C)O)[C@@H](O)[C@H](O)[C@H]3N)[C@@H](N)C[C@H]2N)OC[C@]1(C)O [Geneticin (G418 Sulfate)]	-0.88
CN(C)[C@@H]1C(=O)C(C(N)=O)=C(O)[C@@]2(O)C(=O)C3=C(O)c4c(O)ccc(Cl)c4[C@@](C)(O)[C@H]3C[C@@H]12 [Chlortetracycline HCl]	0.05
CCN(CC)CCOC(=O)C(O)(c1ccccc1)c1ccccc1 [Benactyzine hydrochloride]	0.98
CCN(C)C(=O)Oc1cccc([C@H](C)N(C)C)c1 [Rivastigmine]	0.66
CC(C)=CCOc1c2occc2cc2ccc(=O)oc12 [Imperatorin]	-1.03
COc1ccc(C(CN(C)C)C2(O)CCCCC2)cc1 (centres undefined) [Venlafaxine HCl]	0.07
CCCN1C[C@H](CSC)C[C@@H]2c3cccc4[nH]cc(c34)C[C@H]21 [Pergolide Mesylate]	-0.74
CC(=O)O[C@H]1C[C@@H]2CC[C@@H]3[C@H](CC[C@@]4(C)[C@H]3C[C@H]([N+]3(C)CCCCC3)[C@@H]4OC(C)=O)[C@@]2(C)C[C@@H]1[N+]1(C)CCCCC1 [Pancuronium dibromide]	-0.72
COC(=O)C1=CCCN(C)C1 [Arecoline HBr]	-0.03
CC(NC(C)(C)C)C(=O)c1cccc(Cl)c1 (centres undefined) [Amfebutamone (Bupropion) HCl]	-0.74
CCN1CC2(OC(=O)c3ccccc3NC(C)=O)CCC(OC)C34C1C(CC23)C1(O)CC(OC)C2CC4C1(O)C2OC (centres undefined) [Lappaconitine]	0.34

From the supplement of paper PMC8975748
